Rows were chosen to be rich in hits. Some 2.5% of all compounds tested hit in one or more screens of this group.
F508del corr = CFTR F508del correction in bronchial cells; CFBE cells, YFP halide quenching; stimulated with forskolin plus potentiator P3; % fluorescence drop versus neutral controls; activity (quench increase), % at 7.58 µM; 350,000 compounds, 0.36% hits;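 active means mean added fluorescence quench of at least 8% versus neutral control, with both replicates also reaching 8%; inconclusive means only one of the mean or replicate conditions met; inactive means mean below 8% and not both replicates reaching 8%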;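 further: cells transiently co-express mutant CFTR-F508del with the halide-sensitive YFP; corrector assay measuring rescue of mutant channel to the surface after 24 h compound exposure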
EWS-Fli inh = blocks EWS/Fli oncoprotein-driven transcription; A673 NR0B1-luciferase reporter, viability-normalised; inhibition, % at 12.6 µM; 350,000 compounds, 0.67% hits;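 active means mean inhibition of at least 50% after viability correction, with every replicate also passing that limit; inconclusive means mean reaches 50% but only one of two replicates passes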;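 further: firefly luciferase signal divided by Alamar Blue viability fluorescence both relative to DMSO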
HIV Env fusion = HIV envelope-mediated fusion inhibition; HeLa-JRFL Env/CEM21 cell fusion, luciferase; inhibition, % at 12.3 µM; 360,000 compounds, 1.1% hits; AID 651610;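 active means mean replicate inhibition score of at least 50 and every replicate individually at or above 50; inconclusive means only one of the two criteria met; inactive means mean below 50 and not all replicates reaching 50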;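 further: 0% = plate neutral controls and 100% = maraviroc near 300 nM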
GAA850 FXN act = activators of GAA850 frataxin (FXN) promoter; HEK293 lucGAA850 FXN promoter luciferase reporter, 24 h; percent of 10 µM SAHA response; activation, % at 6 µM; 360,000 compounds, 0.56% hits; AID 540364;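 active means activation above the average of all compounds screened plus 3 SD, cutoff fixed separately per campaign, cut at about 7.5% in these data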;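 further: 0% = DMSO wells and 100% = 10 µM SAHA wells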
PAX8 inh HTS = lowers PAX8-driven luciferase in RMG-I cells | RMG-I TPO-luciferase reporter, SteadyGlo, 24 h | inhibition, % at 12.6 µM | 360,000 compounds, 1.2% hits | AID 652154;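 active means mean replicate inhibition at least 60% with every replicate also reaching 60%; inconclusive means only one of the two criteria is met; inactive means mean below 60% and not all replicates reaching 60%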;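 further: luciferase light reporting Pax8 driven TPO promoter activity; plate controls were median of neutral control wells for no effect and mitoxantrone controls for full effect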
The depositor's hits bear a star; ? = inconclusive; . = not tested or not shown; [ ] = remark or other dose.

SMILES	F508del corr	EWS-Fli inh	HIV Env fusion	GAA850 FXN act	PAX8 inh HTS
C[C@H]1CN([C@@H](C)CO)C(=O)Cc2cc(NC(=O)Nc3ccccc3)ccc2O[C@H]1CN(C)Cc1ccc(C(F)(F)F)cc1	-1	-6	-10[16.7 µM]	.	.
C[C@@H]1CCCCO[C@@H](CN(C)S(=O)(=O)c2ccc(Cl)cc2)[C@H](C)CN([C@H](C)CO)C(=O)c2cc(NC(=O)Cc3ccccc3)ccc2O1	-3	15	-10[16.7 µM]	.	62*
Cc1nnc(N2CCCC(C(=O)Nc3cc(F)ccc3F)C2)c2nn(-c3ccccc3)c(C)c12 (stereo not drawn)	.	.	.	-11	.
C[C@H]1CN([C@@H](C)CO)S(=O)(=O)c2ccc(Br)cc2O[C@H]1CN(C)Cc1ccc(F)cc1	-2	-9	71*[16.7 µM]	5	1
COc1ccc(S(=O)(=O)N(C)C[C@H]2Oc3ccc(NC(=O)Nc4ccc(C(F)(F)F)cc4)cc3CC(=O)N([C@H](C)CO)C[C@@H]2C)cc1	1	-8	26[16.7 µM]	.	79*
CCC(=O)N1CC2(CCN(Cc3ccc(Cl)cc3)CC2)c2c(n(C)c3cc(OC)ccc23)[C@H]1CO	14*	11	.	.	36
C[C@@H]1CCCCO[C@@H](CN(C)S(=O)(=O)c2ccccc2)[C@H](C)CN([C@H](C)CO)C(=O)c2cc(NC(=O)Nc3ccc(C(F)(F)F)cc3)ccc2O1	6	12	34[16.7 µM]	.	89*
CC(C)CC#Cc1ccc2c(c1)O[C@@H](CN(C)S(=O)(=O)c1cccc(F)c1)[C@@H](C)CN([C@@H](C)CO)S2(=O)=O	0	18	77*[16.7 µM]	.	.
CC1CN(C(=O)c2cc(S(=O)(=O)N(C)c3ccc(F)cc3)ccc2Cl)CC(C)O1 (stereo not drawn)	4	33	61*	-5	-14
COc1ccc(/C=C2\SC(=S)N(CCCC(=O)N3CCCCC3CCO)C2=O)cc1 (stereo not drawn)	-1	.	28	-8	75*
COc1ccc2c3c(n(C)c2c1)[C@@H](CO)N(C(=O)Nc1ccc(F)cc1)CC31CCN(C(=O)c2ccc3c(c2)OCO3)CC1	0	0	.	.	5
C[C@@H]1CCCCO[C@@H](CN(C)S(=O)(=O)c2ccccc2)[C@@H](C)CN([C@@H](C)CO)C(=O)c2cc(NC(=O)Nc3ccc4c(c3)OCO4)ccc2O1	2	-6	-2[16.7 µM]	.	-16
CC(C)NC(=O)N(C)C[C@H]1Oc2cc(C#CCN(C)C)ccc2S(=O)(=O)N([C@H](C)CO)C[C@@H]1C	1	-5	-36[16.7 µM]	.	.
CN1CCN(c2ccc([N+](=O)[O-])cc2C(=O)N2CCOCC2)CC1	.	.	20	1	-9
CCc1ccc(/C=C2\SC(=S)N(CCCC(=O)Nc3ccccc3C(=O)O)C2=O)cc1	0	.	-60	-8	-14
COc1ccc(S(=O)(=O)N(C)C[C@H]2Oc3ccc(NC(=O)Nc4ccc(C(F)(F)F)cc4)cc3C(=O)N([C@H](C)CO)C[C@@H]2C)cc1	-1	1	1[16.7 µM]	-2	94*
CCC(=O)Nc1ccc2c(c1)C(=O)N(C)[C@H]1CC[C@H](CC(=O)NC3CCCC3)O[C@H]1CO2	0	-2	57*[16.7 µM]	.	-2
Cc1nnc(N2CCCC(C(=O)NCc3ccc(OC(C)C)cc3)C2)c2nn(-c3ccccc3)c(C)c12 (stereo not drawn)	2	.	14	5	73*
CC1C(=O)N(Cc2ccc([N+](=O)[O-])cc2)c2ccccc2N1C(=O)c1c(F)cccc1F (stereo not drawn)	0	10	78*	3	15
CCc1nc2ccc(C(=O)N3CCN(C(=O)c4ccco4)CC3)cn2c1N(C)Cc1ccc(OC)cc1	-1	5	72*	6	16
CO[C@H](CN(C)C(=O)Nc1ccc(C(F)(F)F)cc1)[C@@H](C)CN(Cc1ccccc1Cl)[C@H](C)CO	2	21	.	.	.
COC(=O)[C@]12C[C@H](CC(=O)NCc3cccc4ccccc34)C(=O)N(Cc3ccc4c(c3)OCO4)C1=C[C@H](COCc1ccccc1)O[C@@H]2C	3	4	18	.	37
CO[C@H]1CN(C)C(=O)c2cc(NC(=O)C3CC3)ccc2OC[C@H](C)N(C(=O)c2ccccc2F)C[C@@H]1C	6	27	-7[16.7 µM]	.	-2
CC(Sc1ncnc2ccccc12)C(=O)Nc1ccc2c(c1)OCCO2 (stereo not drawn)	.	.	31	3	63*
O=C(/C=C/Nc1ccc(Br)cc1F)c1ccco1	-4	73*	-109	-4	-89
CCNC(=O)C[C@H]1CC[C@@H]2[C@H](COc3ccc(NC(=O)c4cccc(OC)c4)cc3C(=O)N2C)O1	-4	-15	7[16.7 µM]	.	-2
